Activity calls are given as the source filed them. Rule for the calls: active = hit-call score of the fitted dose curve at least 0.9, where 1 is the maximum; inconclusive = response in the unintended direction; inactive = score below 0.9.

This assay in a line: Tanguay_ZF_120hpf_MORT_legacy: (Legacy) Oregon State University Tanguay Lab 120 Hour Post-fertilization zebrafish Assay for Mortality (AID 2283633).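 For AC50: fitted as increase in binary mortality versus DMSO negative control.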 In a few lines: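 Brightfield scoring of embryo death (binary) at 24 and 120 hpf; static exposure 6–120 hpf, 28C, sealed and foil-covered. Pronase-dechorionated 5D wild-type larvae, single embryo per well. DMSO 0.64% v/v; trimethyltin chloride 5uM positive control.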
The term AC50 denotes the concentration at which the activity in the assay is half-maximal. As to `CC1=C(/C=C/C(C)=C/C=C/C(C)=C/C(=O)O)C(C)(C)CCC1`, the AC50 was 1540 nM (active).

Take `CCCCCCCCOC(=O)CCCCCCCCC(=O)OCCCCCCCC`: the call was inactive.

Regarding `CCOC(=O)CC(O)(CC(=O)OCC)C(=O)OCC`, the result was inactive.

As to `CC[C@H](C)[C@@H](C(=O)O)n1sc2ccccc2c1=O`, the result was inactive.

Consider `NC(=O)N(O)[C@@H]1C=C[C@H](Oc2cccc(Oc3ccc(F)cc3)c2)C1`, for which the call was inactive.

Turning to `CCCCCCCCCCCCCCCS(=O)(=O)Oc1ccccc1`, the outcome was inactive.

With `CC(=O)NC1(c2cccc(F)c2)CCN(CC[C@@]2(c3ccc(Cl)c(Cl)c3)CN(c3ccccc3)C(=O)CO2)CC1`, the compound was classed as inactive.

With `Cc1cc(C)c(O)c(C)c1`, the compound was called inactive.

For `CC(C)(C)c1cccc(C(C)(C)C)c1O`, the compound was called inactive.

For the compound `CCCOc1sc(C(=O)N2CCC(c3cc(CN)ccc3F)CC2)c(C)c1Br`, the outcome was inactive.

For the compound `OC1CCCCC1`, the call was inactive.

For the compound `CC(C)(C)c1cc(C(C)(C)C)c(O)c(C(C)(C)C)c1`, the result was inactive.

`CCN(CC)CCNc1ccc(CNC=O)c2sc3ccc(OC)cc3c(=O)c12`: the outcome was inactive.

With `CC(=O)CC(C)(C)O`, the outcome was inactive.

Turning to `OCCC(F)(F)C(F)(F)C(F)(F)C(F)(F)C(F)(F)C(F)(F)C(F)(F)C(F)(F)F`, the compound was classed as inactive.

For `CCC(=C(c1ccc(O)cc1)c1ccc(OCCN(C)C)cc1)c1ccccc1`, the result was inactive.

As to `CCCCCCC(=O)O`, the outcome was inactive.

With `COC(=O)CCCCC(=O)OC`, the compound was called inactive.

As to `C=C(C)C(=O)OCCC(F)(F)C(F)(F)C(F)(F)C(F)(F)C(F)(F)C(F)(F)F`, the call was inactive.

On to `CCCCOCCO`, for which the compound was called inactive.

For the compound `CC(C)CCCCCCOC(=O)CCCCC(=O)OCCCCCCC(C)C`, the compound was classed as inactive.

(Values after PubChem BioAssay (EPA / NIEHS).)
